Assay outcomes: PubChem BioAssay, National Center for Advancing Translational Sciences (NCATS)
IL1B secr inh: qHTS for Inhibitors of Inflammasome Signaling: IL-1-beta AlphaLISA Primary Screen | THP-1 LPS/ATP IL-1B secretion, AlphaLISA, 16 h; hits give low values | activity change, % at 57.5 µM | 360,000 compounds, 4.7% hits | AID 743279, 2014; in the data active = activity change below about -50%; inconclusive = mostly about -30% to -49%
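Secreted IL-1B measured by AlphaLISA bead assay after 16 h compound exposure of THP-1 cells; compounds (final up to 57.5 uM) added 1 h before LPS (250 ng/mL) and ATP (1.25 mM) stimulation; lower signal means less secretion.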
HT1080-NT tox: qHTS for induction of synthetic lethality in tumor cells producing 2HG: qHTS for the HT-1080-NT fibrosarcoma cell line. HT-1080-NT fibrosarcoma viability, CellTiter-Glo ATP luminescence, 48 h. 360,000 compounds, 1.6% hits. Potency, µM (doses to about 46.1 µM), without a hit: at the highest dose activity, negative = less viability, most hits filed as cytotoxic. AID 686970, 2013;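 note: NT is the 2HG producing partner of a matched IDH1 knockdown line; potency is the fitted concentration of half-maximal effect; 0% = DMSO-treated cells and -100% = media-only wells without cells; nearly all actives have a fitted effect of over 55% in size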
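Fibrosarcoma NT cells, 750 per well in 5% FBS RPMI, were exposed to compound for 48 hours. Viability: CellTiter-Glo luminescence.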
TDP1 cell CPT: qHTS for Inhibitors of human tyrosyl-DNA phosphodiesterase 1 (TDP1): qHTS in cells in presence of CPT. chicken DT40 Tdp1-/-;hTDP1 cells + 20 nM CPT, ATP luminescence, 48 h. Potency, µM (highest dose often 46.2 µM), without a hit: top-dose activity change, negative = growth inhibition, hits mostly inhibitors. 420,000 compounds, 12% hits. AID 686979, 2013; note: potency is the fitted concentration of half-maximal effect; nearly all actives have a fitted effect of over 55% in size
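Cell growth measured by CellTiter-Glo luminescence after a minimum 48 h, 37 C compound exposure with 20 nM CPT in Tdp1-knockout DT40 cells stably expressing hTDP1, seeded 400/well; qHTS titration format.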
12-LOX inh: Primary qHTS assay for inhibitors of human arachidonate 12S-lipoxygenase (ALOX12): Round 2. Polyunsaturated fatty acid lipoxygenase ALOX12 (Homo sapiens), P18054. purified 12hLO, xylenol orange hydroperoxide absorbance. Potency, µM (doses to about 108 µM), without a hit: at the highest dose activity change, negative = inhibition, most hits filed as inhibitors. 580,000 compounds, 1.1% hits; note: potency is the fitted concentration of half-maximal effect
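Purified human 12hLO (150 nM final) in 25 mM Hepes, 0.01% Triton X-100, pH 7.0 was preincubated 15 min at room temperature with compound. Then 40 uM arachidonic acid was added, 30 min. Hydroperoxide was read by Fe-XO absorbance ratio 573/405 nm.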
HT1080 IDH1KD tx: qHTS for induction of synthetic lethality in tumor cells producing 2HG: qHTS for the HT-1080-IDH1KD cell line. AID 686971, 2013. HT-1080 IDH1 knockdown viability, ATP luminescence, 48 h. 360,000 compounds, 2% hits. Potency, µM (series often up to 46.1 µM), for inactives: at the highest dose activity, negative = toxicity, usual class: cytotoxic;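 note: potency is the fitted concentration of half-maximal effect; 0% = DMSO wells and -100% = cell-free medium wells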
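% activity derives from luminescence (CellTiter-Glo), normalised to DMSO and no-cell wells. HT-1080-IDH1KD cells, 750/well, had 48 h compound exposure at 37 °C.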
DT40 TDP1 no CPT: qHTS for Inhibitors of human tyrosyl-DNA phosphodiesterase 1 (TDP1): qHTS in cells in absence of CPT; DT40 Tdp1-/- hTDP1 cells, no CPT, ATP luminescence, 48 h; Potency, µM (series often up to 46.2 µM), inactives show top-dose activity change, negative = growth inhibition, most hits filed as inhibitors; 420,000 compounds, 15% hits; AID 686978, 2013; note: potency is the fitted concentration of half-maximal effect; nearly all actives have a fitted effect of over 55% in size
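Seeded 400 DT40-hTDP1 cells/well (vehicle DMSO, no 20 nM CPT); pinned compounds; ≥48 hr at 37 °C; CellTiter-Glo luminescence as viability measure.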
Numbers without * were called inactive; ? = inconclusive; . = no result given; [ ] = another dose, or the depositor's remark. This excerpt belongs to a sample that is enriched for hits. Unless noted, calls come from the whole dose curve; as a rule, active = well fitted curve in the direction sought with a large enough effect; inconclusive = small, poorly fitted or top-dose-only effect, or another doubt; inactive = no such curve, though single readings can be large; an effect the other way counts as inactive or inconclusive. Unless noted, % is set by controls: 0 for no effect and ±100 for the full control effect.

SMILES	IL1B secr inh	HT1080-NT tox	TDP1 cell CPT	12-LOX inh	HT1080 IDH1KD tx	DT40 TDP1 no CPT
c1ccc(CN=C2NN=C(c3ccccc3)CS2)cc1	-67*	-11%	?	?	-9%	?
COc1cccc(N2C(=O)NC(=NC3CCCC3)C23CCN(Cc2cccnc2)C3)c1 (stereo not drawn)	.	.	.	8%[6.33 µM]	.	.
COc1ccc(C(=O)N2CCCC(CN3CCOCC3)CC2)cc1OC (stereo not drawn)	.	.	.	-2%	.	.
Cc1ccc(-c2nc3sc(C(N)=O)c(N)c3c3c2CCCC3)cc1	-2	12%	?	?	2%	?
Cc1ccc2[nH]c(C(=O)O)c(NC(=O)CN3CCN(c4cccc(C)c4C)CC3)c2c1	45	?	?	0%	?	23µM*
COC(=O)c1c(-c2ccc(Cl)cc2)noc1N1CCN(c2ccccc2F)CC1	.	.	-1%	-2%	.	7%
COc1cc(OC)cc(-c2nnc(SCc3c(F)cccc3Cl)o2)c1	-60*	-12%	?	19%	-3%	23µM*
Cc1ccc(C2NC(=O)c3sc(=S)n(-c4ccccc4)c3N2)cc1 (stereo not drawn)	12	-2%	23µM*	?	-23%	-30%
CCOc1ccc2c(c1)cc(C(=O)NCc1ccco1)n2C	.	.	.	18µM*	.	.
CCc1ccc(NC(=O)c2ccc3c(c2)CCN3S(C)(=O)=O)cc1	-23	-11%	?	?	-18%	26µM*
CCCCn1cnc2c(SCc3cccc(F)c3)nc(N)nc21	-25	-15%	-23%	-22%	-15%	?
CCC(=O)Nc1ccc(C(C)CC)cc1 (stereo not drawn)	.	.	.	13%	.	.
CCOc1ccc2c(c1)C(=NNC(=O)c1ccncc1)c1cc(OCC)ccc1-2	64	2%	3.7µM*	13%	-10%	5.2µM*
CN(Cc1ccc(F)cc1)C(=O)c1cccc(S(=O)(=O)N2CCN(c3ccccc3)CC2)c1	-27	-2%	?	?	-16%	23µM*
COc1ccc(C(=O)NCC23CC4CC(CC(C4)C2)C3)cc1	.	.	.	3%	.	.
O=C(NCc1ccccc1Cl)c1cnc2n(c1=O)CCS2	-1	2%	-5%	31%[57.4 µM]	2%	-4%
Cc1cc(C)c2sc(N(CCN(C)C)C(=O)c3cc(Cl)sc3Cl)nc2c1	-20	0%	?	-26%	-8%	?
Cc1ccc2nc(-c3ccccc3)c(Cc3cccc(F)c3)n2c1	22	?	?	?	?	21µM*
Cc1cc(Cl)c(S(=O)(=O)N2CCCC2)cc1OCC(N)=O	-8	-7%	3%	17%	-6%	-3%
O=C(CS(=O)(=O)c1ccccc1)N1CCN(c2ccccc2)CC1	-2	12%	-3%	-35%	3%	-11%
OCCCN=c1cc(-c2ccccc2)oc2ccc(Cl)cc12	-102*	?	?	?	?	18µM*
CCOc1ccccc1CNC(=O)c1sc2ncccc2c1-n1cccc1	.	.	15µM*	-17%	.	16µM*
O=C1/C(=C\c2cccnc2)CCc2ccccc21	-111*	?	13µM*	8%	?	18µM*
